Values without a mark were called inactive. Records with an inconclusive call do not appear. The source made the active and inactive calls. Unless noted, calls come from the whole dose curve.

Assay [1] is described as follows: Nuclear factor erythroid 2-related factor 2/antioxidant responsive element (Nrf2/ARE) small molecule agonists: luciferase reporter gene qHTS assay in human keratinocytes (AID 1919969). Note: nearly all actives have a fitted effect of over 35% in size. For orientation: A reporter such as luciferase makes a cellular process visible.
Assay [2] deals with Gonadotropin-releasing hormone receptor (Homo sapiens) (UniProt P30968). Nature of the assay: Human gonadotropin-releasing hormone receptor (GnRHR) small molecule agonists, calcium flux assay in GnRHR-HEK293 cells (AID 1920063). Note: nearly all actives have a fitted effect of over 35% in size. A digest of the protocol:
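HEK293 cells stably expressing human GnRHR were plated 18 h at 37 °C, loaded with calcium dye 1 h at 37 °C, then given compound in agonist mode; fluorescence (Ex/Em 480/540) read kinetically for 3 min at 1 s intervals.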

The target in assay [3] is KiSS-1 receptor (Homo sapiens) (UniProt Q969F8). Description: Human kisspeptin (KISS1R) small molecule agonists, calcium flux assay in KISS1R-HEK293 cells (AID 1920064; active = well fitted activation curve with a large enough effect in the repeat runs). An outline of the steps:
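HEK293 cells stably expressing human KISS1R were plated 18 h at 37 °C, loaded with calcium dye for 1 h at 37 °C, then given compound by pin tool. Fluorescence (Ex/Em 480/540) was read kinetically for 3 min.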
For orientation: Calcium assays in cells follow changes in intracellular calcium, usually with a dye or a luminescent sensor.

The nature of assay [4]: G protein-coupled receptor (GPCR) small molecule agonists, calcium flux assay: HEK293 wild type cell line counter screen (AID 1920065). A digest of the protocol: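 Cells were plated and cultured 18 h at 37 C/5% CO2, then loaded with calcium dye for 1 h at 37 C. Compounds in DMSO were pin-transferred in agonist mode, and fluorescence (Ex/Em 480/540) was read kinetically for 3 min at 1 s intervals.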

Assay [5] can be described thus: p53 small molecule agonists, cell-based qHTS assay with human liver microsomes (AID 1963577). An outline of the steps: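 p53RE-bla cells, 4,000/well, compound added after 5 h, with human liver microsomes 0.5 mg/mL and NADPH 0.5 mg/mL final; 16 h at 37 C, then LiveBLAzer 2 h RT, fluorescence.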
In general terms: In qHTS, concentration-response curves come from the screen itself.

Assay [6] in a line: p53 small molecule agonists, cell-based qHTS assay with rat liver microsomes (AID 1963578). An outline of the steps:
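p53RE-bla cells, 4,000/well, pre-incubated 5 h, then given compounds plus rat liver microsomes (0.5 mg/mL final) and NADPH (0.5 mg/mL final). Incubation 16 h at 37 C; beta-lactamase reporter read by LiveBLAzer fluorescence after 2 h at room temperature.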

Assay [7] can be described thus: p53 small molecule agonists, cell-based qHTS assay with human liver microsomes: qHTS cell viability counter screen (AID 1963579). Note: nearly all actives have a fitted effect of over 45% in size. An outline of the steps: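 p53RE-bla cells, 4,000/well, dosed 5 hours after plating, with human liver microsomes (0.5 mg/mL final) plus NADPH (0.5 mg/mL final), 16 hours at 37 C. Viability read as CellTiter-Glo luminescence after 30 min at room temperature.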

A short description of assay [8]: p53 small molecule agonists, cell-based qHTS assay with rat liver microsomes: qHTS cell viability counter screen (AID 1963580). Note: nearly all actives have a fitted effect of over 45% in size. An outline of the steps:
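Viability is assessed in parallel with the p53 reporter read: HCT-116 p53RE-bla cells receive compounds plus rat microsomes and NADPH (0.5 mg/mL final apiece), incubate 16 h at 37 C, and then CellTiter-Glo luminescence is recorded.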

Assay [9] is described as follows: p53 small molecule agonists, cell-based qHTS assay: qHTS cell viability counter screen (AID 1963581). Note: nearly all actives have a fitted effect of over 45% in size. An outline of the steps: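 p53RE-bla HCT-116 cells were exposed to compounds for 16 h at 37 C; after the beta-lactamase FRET read in the same wells, CellTiter-Glo was added and luminescence (intracellular ATP) read after 30 min at room temperature.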
A short description of assay [10]: p53 small molecule agonists, cell-based qHTS assay (AID 1963582; active = well fitted activation curve with a large enough effect in the signal ratio in the repeat runs, not every such curve was filed as active; the % refers to the signal ratio). A digest of the protocol:
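p53RE-bla beta-lactamase reporter cells rested 5 h at 37 C/5% CO2, then received compounds in DMSO by pin transfer and were incubated 16 h at 37 C. LiveBLAzer B/G FRET substrate was loaded for 2 h at room temperature before fluorescence reading.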

Assay [11] deals with 5-hydroxytryptamine receptor 2A (Homo sapiens) (UniProt P28223). Description: 5-hydroxytryptamine receptor 2A (HTR2A) small molecule antagonists, cell-based qHTS assay (AID 1963586). Note: nearly all actives have a fitted effect of over 45% in size. Note: potency is the fitted concentration of half-maximal effect. An outline of the steps: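 Antagonist-mode intracellular calcium assay: DOI (4 nM) added after 5 min compound pre-incubation at room temperature to dye-loaded HTR2A-CHO cells. Fluorescence followed for 3 min, sampled every second.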
5-hydroxytryptamine receptor 2A (Homo sapiens), sequence (P28223 whole entry, looked up): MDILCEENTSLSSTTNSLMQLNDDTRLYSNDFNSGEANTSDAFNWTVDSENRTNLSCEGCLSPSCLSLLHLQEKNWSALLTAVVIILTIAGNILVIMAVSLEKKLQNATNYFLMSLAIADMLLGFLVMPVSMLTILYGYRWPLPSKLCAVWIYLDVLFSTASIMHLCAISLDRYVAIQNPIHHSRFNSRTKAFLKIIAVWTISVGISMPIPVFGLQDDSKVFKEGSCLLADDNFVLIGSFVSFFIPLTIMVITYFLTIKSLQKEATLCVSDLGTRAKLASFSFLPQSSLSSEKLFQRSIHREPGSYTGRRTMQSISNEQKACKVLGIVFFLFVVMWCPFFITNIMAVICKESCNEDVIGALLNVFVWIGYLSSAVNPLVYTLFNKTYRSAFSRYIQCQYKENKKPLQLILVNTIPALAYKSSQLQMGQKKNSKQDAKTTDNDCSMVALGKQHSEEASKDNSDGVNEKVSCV

Assay [12] has the same target. Nature of the assay: 5-hydroxytryptamine receptor 2A (HTR2A) small molecule agonists, cell-based qHTS assay (AID 1963587). Note: nearly all actives have a fitted effect of over 30% in size. Note: potency is the fitted concentration of half-maximal effect. An outline of the steps: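 CHO cells stably expressing human HTR2A, plated 18 h, loaded with calcium dye 1 h at 37 C. Agonist mode: compounds added and intracellular calcium fluorescence recorded kinetically for 2 min at 1 sec intervals.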
Assay [13] concerns the target Muscarinic acetylcholine receptor M1 (Homo sapiens) (UniProt P11229). Nature of the assay: Cholinergic receptor muscarinic 1 (CHRM1) small molecule agonists, cell-based qHTS assay (AID 1963589). Note: nearly all actives have a fitted effect of over 35% in size. A digest of the protocol: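 CHO cells stably expressing human CHRM1, seeded 18 h at 37 C/5% CO2, dye-loaded 1 h at 37 C, then given compound in agonist mode; intracellular calcium fluorescence read kinetically at 1 s intervals. Fifteen concentrations, three independent runs.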

Assay [14] in a line: cAMP Responsive Elements (CRE) small molecule agonists, cell-based qHTS assay (AID 1963590). A digest of the protocol:
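CRE-bla HEK 293T cells in DMEM with 10% dialyzed FBS, NEAA, pyruvate and 25 mM HEPES were plated 18 h at 37 C/5% CO2, then exposed to compounds in DMSO for 3 h before LiveBLAzer B/G FRET substrate addition.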

Assay [15] in a line: cAMP Responsive Elements (CRE) small molecule antagonists, cell-based qHTS assay (AID 1963591; active = well fitted inhibition curve with a large enough effect in the signal ratio in the repeat runs, not every such curve was filed as active; the % refers to the signal ratio). A digest of the protocol:
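CRE-bla HEK293T cells were plated 18 h at 37 °C/5% CO2, pinned with compound in DMSO, then stimulated with NKH477 at 0.25 uM final for 3 h. LiveBLAzer B/G FRET substrate was added and plates incubated 2 h at room temperature.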

For assay [16], the target named is D(2) dopamine receptor (Homo sapiens) (UniProt P14416). Description: Dopamine D2 receptor (DRD2) small molecule agonists, cell-based qHTS assay (AID 1963594). Note: nearly all actives have a fitted effect of over 35% in size. An outline of the steps: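 HEK293 cells stably expressing human DRD2, pre-treated with PDE inhibitor Ro20-1724 (0.1 mM final) and compound 10 min at room temperature, then stimulated with NKH477 (200nM […]) for 30 min. cAMP read by HTRF (665/620 nm).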
D(2) dopamine receptor (Homo sapiens), sequence (P14416 whole entry, looked up): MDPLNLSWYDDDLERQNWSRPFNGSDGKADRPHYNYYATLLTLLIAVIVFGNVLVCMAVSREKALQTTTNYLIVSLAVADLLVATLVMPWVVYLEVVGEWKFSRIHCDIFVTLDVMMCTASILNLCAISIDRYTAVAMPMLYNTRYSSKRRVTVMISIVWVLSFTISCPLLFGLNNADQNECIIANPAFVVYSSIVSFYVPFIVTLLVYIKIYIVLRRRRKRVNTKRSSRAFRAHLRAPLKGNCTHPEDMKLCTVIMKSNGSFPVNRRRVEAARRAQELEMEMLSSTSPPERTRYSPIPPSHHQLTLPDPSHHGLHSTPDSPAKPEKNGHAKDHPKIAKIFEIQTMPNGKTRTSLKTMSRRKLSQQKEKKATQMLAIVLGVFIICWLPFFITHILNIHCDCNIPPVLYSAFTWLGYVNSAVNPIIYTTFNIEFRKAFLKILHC

Assay [17] deals with Muscarinic acetylcholine receptor M1 (Homo sapiens) (UniProt P11229). Nature of the assay: Cholinergic receptor muscarinic 1 (CHRM1) small molecule antagonists, cell-based qHTS assay (AID 1963588). Note: nearly all actives have a fitted effect of over 40% in size. An outline of the steps:
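CHRM1-CHO calcium-flux assay, antagonist mode. Cells were seeded 18 h, dye-loaded 1 h at 37 C and given compound for 5 min at RT, then acetylcholine was added at 50nM. FDSS fluorescence was read 3 min; 15 concentrations, three runs.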

Assay [18] concerns the target Beta-2 adrenergic receptor (Homo sapiens) (UniProt P07550). Description: Adrenergic beta2 receptor (ADRB2) small molecule antagonists, cell-based qHTS assay (AID 1963592). Note: series mostly up to about 92 µM; nearly all actives have a fitted effect of over 50% in size. An outline of the steps: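 Cells (CHO, stable ADRB2 overexpression) incubated 18-20hr at 37C; compounds added from DMSO; agonist mix (1nM isoproterenol, 100uM IBMX, 25uM Ro-20-1724) added; 0.5hr RT; d2-cAMP and anti-cAMP-cryptate added; 1hr RT; 665/615 nm read.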

Assay [19] deals with D(2) dopamine receptor (Homo sapiens) (UniProt P14416). Nature of the assay: Dopamine D2 receptor (DRD2) small molecule antagonists, cell-based qHTS assay (AID 1963595; active = well fitted inhibition curve with a large enough effect in the signal ratio in the repeat runs, with a control signal flat; the % refers to the signal ratio). An outline of the steps: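 Antagonist mode in DRD2-HEK293 cells: after compound addition with 0.1 mM Ro20-1724, cells received quinpirole (12 nM) and NKH477 (200 nM) for 30 min at room temperature; HTRF cAMP read after 1 h detection.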

KiSS-1 receptor (Homo sapiens), sequence (Q969F8 whole entry, looked up): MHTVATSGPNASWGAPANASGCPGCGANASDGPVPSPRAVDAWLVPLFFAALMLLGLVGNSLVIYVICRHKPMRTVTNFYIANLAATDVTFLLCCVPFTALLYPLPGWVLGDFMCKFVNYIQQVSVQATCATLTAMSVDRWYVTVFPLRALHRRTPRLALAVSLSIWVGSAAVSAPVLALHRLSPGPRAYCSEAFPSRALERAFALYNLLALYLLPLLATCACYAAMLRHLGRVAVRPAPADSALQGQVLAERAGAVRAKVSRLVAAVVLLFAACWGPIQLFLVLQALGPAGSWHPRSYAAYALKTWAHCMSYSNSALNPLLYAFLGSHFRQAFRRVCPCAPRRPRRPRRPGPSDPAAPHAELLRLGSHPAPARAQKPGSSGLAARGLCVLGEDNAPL
Gonadotropin-releasing hormone receptor (Homo sapiens), sequence (P30968 whole entry, looked up): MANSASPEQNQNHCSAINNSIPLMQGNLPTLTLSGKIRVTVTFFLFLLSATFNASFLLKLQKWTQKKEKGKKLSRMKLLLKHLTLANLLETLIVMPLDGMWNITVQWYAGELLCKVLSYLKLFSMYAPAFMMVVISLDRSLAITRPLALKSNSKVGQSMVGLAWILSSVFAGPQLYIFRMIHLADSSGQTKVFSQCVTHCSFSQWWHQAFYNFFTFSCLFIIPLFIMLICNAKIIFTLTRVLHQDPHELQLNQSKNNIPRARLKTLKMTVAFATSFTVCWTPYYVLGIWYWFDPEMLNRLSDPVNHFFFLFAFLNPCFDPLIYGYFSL
Muscarinic acetylcholine receptor M1 (Homo sapiens), sequence (P11229 whole entry, looked up): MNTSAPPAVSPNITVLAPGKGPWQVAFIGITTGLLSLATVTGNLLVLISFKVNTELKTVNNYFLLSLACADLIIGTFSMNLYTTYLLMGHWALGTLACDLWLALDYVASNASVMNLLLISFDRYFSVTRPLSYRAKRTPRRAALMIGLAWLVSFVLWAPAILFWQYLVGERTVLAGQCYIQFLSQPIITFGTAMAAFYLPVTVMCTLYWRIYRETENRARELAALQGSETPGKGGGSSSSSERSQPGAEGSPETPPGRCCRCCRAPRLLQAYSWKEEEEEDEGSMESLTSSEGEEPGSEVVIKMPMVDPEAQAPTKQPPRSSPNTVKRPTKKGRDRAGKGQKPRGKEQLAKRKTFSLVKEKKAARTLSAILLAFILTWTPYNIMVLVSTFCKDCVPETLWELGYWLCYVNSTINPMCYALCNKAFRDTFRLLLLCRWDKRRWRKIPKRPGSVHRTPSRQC
Beta-2 adrenergic receptor (Homo sapiens), sequence (P07550 whole entry, looked up): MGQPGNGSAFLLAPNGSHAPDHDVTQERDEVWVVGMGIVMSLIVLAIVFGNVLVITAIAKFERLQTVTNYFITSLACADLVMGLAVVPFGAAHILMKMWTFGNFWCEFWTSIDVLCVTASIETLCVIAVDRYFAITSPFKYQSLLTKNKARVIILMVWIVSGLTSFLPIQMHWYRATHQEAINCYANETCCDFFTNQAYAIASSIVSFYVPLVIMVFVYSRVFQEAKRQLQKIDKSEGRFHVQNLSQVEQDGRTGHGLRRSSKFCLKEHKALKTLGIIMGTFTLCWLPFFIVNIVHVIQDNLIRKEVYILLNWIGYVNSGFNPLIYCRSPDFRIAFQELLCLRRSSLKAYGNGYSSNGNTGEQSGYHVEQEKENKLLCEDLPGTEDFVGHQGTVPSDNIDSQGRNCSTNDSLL

For the compound `CNCCCC1c2ccccc2C=Cc2ccccc21`, the Potency result in assay [1], in assay [2], in [3], in [4], in assay [5] and in assay [6] was “inactive” in each case. The Potency entry in assay [7], in assay [8], in assay [9], in assay [10], in assay [12] and in [13] was “inactive” throughout. The Potency entry in [14], in [15] and in [16] was “inactive” throughout. Further, the Potency in assay [11] was 7290 nM (active).
Consider `C=CCN1C[C@H](C(=O)N(CCCN(C)C)C(=O)NCC)C[C@@H]2c3cccc4[nH]cc(c34)C[C@H]21`, for which the Potency result in [1], in assay [2], in [3], in assay [4], in assay [5] and in assay [6] was “inactive” throughout. Besides, the Potency result in [7], in assay [8], in assay [9], in assay [10], in assay [17] and in assay [13] was “inactive” in each case. Also, the Potency result in assay [14], in assay [18] and in [19] was “inactive” in each case. Further, the Potency in [11] is 0.6 nM (active); in assay [12], 1.9 nM (active).
On to `Cc1oc2c(NC(=O)c3c(Cl)cccc3Cl)cccc2c1C(C)(C)O`, for which the Potency entry in assay [1], in assay [2], in assay [3], in assay [4], in assay [5] and in assay [6] was “inactive” throughout. The Potency result in [7], in [8], in assay [9], in assay [10], in assay [11] and in assay [12] was “inactive” each time. For the same compound, the Potency result in assay [17], in assay [13], in [14], in assay [18], in assay [16] and in [19] was “inactive” throughout.
With `CCCCN(CCCC)CC(O)c1cc(Cl)cc2c1-c1ccc(Cl)cc1/C2=C/c1ccc(Cl)cc1` (stereo not given), the Potency result in [1], in assay [2], in assay [3], in assay [4], in assay [5] and in [6] was “inactive” each time. In addition, the Potency result in [7], in assay [8], in assay [9], in assay [10], in [11] and in [12] was “inactive” in each case. Moreover, the Potency entry in [17], in [13] and in [19] was “inactive” each time.
Regarding `CN(C/C=C/c1ccccc1)Cc1cccc2ccccc12`, the Potency result in [1], in assay [2], in [3], in assay [4], in [5] and in assay [6] was “inactive” throughout. The Potency entry in assay [7], in assay [8], in assay [9], in assay [10], in assay [12] and in assay [17] was “inactive” in each case. Further, the Potency result in assay [13], in assay [18] and in assay [16] was “inactive” each time.
Consider `O=[N+]([O-])c1cc(N(CCO)CCO)ccc1NCCO`, for which the Potency result in [1], in assay [2], in [3], in [4], in assay [5] and in [6] was “inactive” throughout. For the same compound, the Potency entry in assay [7], in [8], in assay [9], in [10], in assay [11] and in assay [12] was “inactive” in each case. For the same compound, the Potency result in [13] and in assay [15] was “inactive” in each case.

These data come from PubChem BioAssay (Tox21).
